An excerpt weighted towards active compounds, which were near 7.4% of everything screened.
NPC1 promoter act – activates the NPC1 promoter; Huh7 NPC1 promoter luciferase reporter, 24 h; Potency, µM (top dose mostly 9.22 µM), inactives show top-dose activation, hits mostly activators; 320,000 compounds, 2.4% hits; further: % of control where 0% means no effect; nearly all actives have a fitted effect of over 60% in size
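Huh7 cells stably carrying NPC1 promoter–luciferase, plated in Opti-MEM with 10% FBS for 2 h, were exposed to compound in DMSO for 24 h at 37 °C; luciferase reagent was added for 10 min and luminescence read.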
FLuc modulator – counter-screen for miR-21 project: firefly luciferase inhibitors or activators. 360,000 compounds, 6.9% hits. purified FLuc, Km substrates, luminescence inhibition. P08659. AID 588342. Potency, µM (top dose mostly 57.5 µM), for the others: at the highest dose activity change, negative = inhibition, actives largely listed as inhibitors;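 further: plate controls were vehicle for no effect and reference inhibitor for full effect; nearly all actives have a fitted effect of over 55% in size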
Target sequence (P08659 whole entry, looked up): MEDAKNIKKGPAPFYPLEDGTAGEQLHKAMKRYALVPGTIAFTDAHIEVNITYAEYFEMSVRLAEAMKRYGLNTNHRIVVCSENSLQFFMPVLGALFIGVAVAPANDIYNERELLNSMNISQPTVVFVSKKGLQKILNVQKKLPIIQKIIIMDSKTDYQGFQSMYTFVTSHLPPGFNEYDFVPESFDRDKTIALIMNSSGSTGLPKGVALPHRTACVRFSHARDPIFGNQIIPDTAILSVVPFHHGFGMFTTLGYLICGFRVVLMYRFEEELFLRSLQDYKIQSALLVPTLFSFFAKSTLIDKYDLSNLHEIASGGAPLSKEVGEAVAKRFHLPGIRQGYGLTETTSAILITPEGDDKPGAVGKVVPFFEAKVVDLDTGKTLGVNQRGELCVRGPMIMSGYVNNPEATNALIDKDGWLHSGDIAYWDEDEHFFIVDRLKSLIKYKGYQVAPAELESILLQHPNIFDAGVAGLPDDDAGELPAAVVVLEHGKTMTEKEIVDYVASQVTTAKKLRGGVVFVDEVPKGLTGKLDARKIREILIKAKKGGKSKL
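Purified P. pyralis luciferase (10nM final) with 10uM D-luciferin and 10uM ATP (Km levels) in 50mM Tris acetate pH 7.5, 10mM Mg acetate, 0.01% Tween-20, 0.05% BSA; qHTS 6-point titration, ~60 µM downward; luminescence read.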
Rab9 promoter act – activates the Rab9 promoter | Huh7 Rab9 promoter-luciferase reporter, luminescence, 24 h | Potency, µM (series often up to 9.22 µM), without a hit: top-dose activation, negative = inhibition, most hits filed as activators | 320,000 compounds, 2.8% hits; further: % of control where 0% means no effect; nearly all actives have a fitted effect of over 60% in size
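Rab9 promoter-driven luciferase in stably transfected Huh7 cells; 1500 cells/well rested 2 h, exposed to compound in DMSO for 24 h at 37 °C, 5% CO2. Luminescence read 10 min after adding luciferase reagent at ambient temperature.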
ELG1 genotoxic – inducers of genotoxicity in HEK293T ELG1-luciferase cells | HEK293T ELG1-luciferase reporter, luminescence, 16 h | Potency, µM (highest dose often 46 µM), for inactives: at the highest dose activity change, positive = activation, actives largely listed as activators | 330,000 compounds, 1.3% hits | AID 504466; further: % of control where 0% means no effect; nearly all actives have a fitted effect of over 60% in size
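Genotoxicity was scored as increased ELG1-luciferase reporter signal, measured by ONE-Glo luminescence (30 min, room temperature). Compound or vehicle exposure of the HEK293T reporter cells lasted 16 hr at 37°C.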
SMN2 splice up – SMN2 splice variant enhancement; HEK293 SMN2-luciferase splicing reporter, luminescence, 30-36 h; Potency, µM (series often up to 46.1 µM), without a hit: at the highest dose activity change, positive = activation, hits mostly activators; 210,000 compounds, 2.8% hits; AID 1458; further: % of control where 0% means no effect; nearly all actives have a fitted effect of over 55% in size
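HEK293 cells carry an SMN2 minigene-luciferase reporter in which exon 7 inclusion puts luciferase in frame. Cells were seeded at 2000 cells/well, attached for 10-12 hours, then exposed to compounds for 30-36 hours at 37C before ONE-Glo luminescence.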
* = called active by the depositor; u = inconclusive; x = no result shown; [ ] = dose if it differs, or a comment. The call rests on the fitted dose curve; in most records, active means well fitted curve in the direction sought with a large enough effect; inconclusive means small, poorly fitted or top-dose-only effect, or another doubt; inactive means no such curve, though single readings can be large; an effect the other way counts as inactive or inconclusive. Potency means the concentration at half of the fitted maximal effect.

SMILES | NPC1 promoter act | FLuc modulator | Rab9 promoter act | ELG1 genotoxic | SMN2 splice up
Cc1ccnc(Nc2nc(-c3ccc(O)cc3O)cs2)c1 | u | 17µM* | u | 14% | x
CC(NC(=O)C1=Cc2ccccc2OC1)c1ccccc1 (stereo not given) | x | -3% | x | x | x
COc1cccc(NC(=O)Cn2c(=O)n(CCCCC(=O)NCc3ccccc3Cl)c(=O)c3ccccc32)c1 | x | 1% | x | x | 4%
Cc1cc(C)c(NC(=O)c2cc(S(=O)(=O)N3CCN(c4ccccc4F)CC3)ccc2F)c(C)c1 | x | -1% | x | x | x
Cc1ccc(-n2ncc(C(=O)NCCc3ccccc3)c2C2CCN(C(=O)OC(C)(C)C)CC2)c(C)c1 | x | -11% | x | x | x
COc1ccccc1C(=O)OCc1cc(=O)n2nc(C3CCCCC3)sc2n1 | x | 5% | x | x | x
Brc1ccc(-c2nc3ccccc3s2)s1 | u | 1.1µM* | 1.6µM* | u | 14µM*
CCOc1ccc(Cl)cc1CNCCCSc1nnnn1C | x | -2% | x | x | x
COc1ccc(/C(N)=N/OC(=O)CC2CCCCC2)cc1 | 20% | 17µM* | 20% | u | x
CN(C)c1ccc(/C=N/Nc2nncc3ccccc23)cc1 | 0.32µM* | 0.43µM* | 0.32µM* | 0.73µM* | x
COc1ccccc1NC(=O)COC(=O)/C=C/c1ccc2c(c1)OCO2 | 11% | 11µM* | 12% | u | -1%
CCCCc1nn2c(=O)cc(COC(=O)c3ccco3)nc2s1 | x | -16% | x | x | x
Cc1ccc(NC(=O)C2C(=O)N(C)c3ccccc32)cc1 (stereo not given) | 18% | 4.8µM* | 25% | 9% | u
O=C(CSc1nc2ccccc2o1)c1ccccc1 | u | 11µM* | u | 11% | 17%
Cc1cc(C)cc(OC(C)C(=O)Nc2nonc2-c2ccc(Br)cc2)c1 (stereo not given) | x | 1% | x | x | x
Cc1ccc(Cn2c(CN3CCC(C(=O)NCCc4ccccc4)CC3)cc3ccccc32)cc1 | x | -2% | x | x | x
O=C(Nc1nc2ccc([N+](=O)[O-])cc2s1)c1c(F)cccc1F | 23% | 8.5µM* | 19% | -1% | u
COc1ccccc1/C=C/C=N/n1c(-c2ccccn2)n[nH]c1=S | 18% | 17µM* | u | u | x
Cn1ncc2c(N3CCN(c4ccc(F)cc4)CC3)ncnc21 | x | 1% | x | x | x
O=C(N=C1c2ccccc2CN1c1ccc(F)c(Cl)c1)c1cccnc1Cl | u | 15µM* | u | u | 11µM*
Cc1ccc(N=C(c2cccs2)N2CCOCC2)cc1 | 6% | 4% | 24% | u | 18µM*
COc1ccc(-c2noc(CNS(=O)(=O)c3ccc(Br)cc3)n2)cc1OC | x | -1% | x | x | -8%
COCCn1c(SCC(=O)NC(C)c2ccccc2)nc2ccccc21 (stereo not given) | -2% | -3% | 1% | -2% | x
N#Cc1c(N)nc(N)nc1Nc1ccc(Br)cc1 | 1.3µM* | 6µM* | 1.4µM* | 9.2µM* | x
CC(/C=N/NC(=O)c1nnn(-c2nonc2N)c1C(C)C)=C\c1ccco1 | -3% | 5.4µM* | 8% | 1%[9.26 µM] | x
SMILES | NPC1 promoter act | FLuc modulator | Rab9 promoter act | ELG1 genotoxic | SMN2 splice up
COc1ccc(S(=O)(=O)N2CCN(Cc3nc4ccc(C)cc4o3)CC2)cc1 | x | -15% | x | x | x
O=C(NNC(=O)c1ccc2c(=O)n3c(nc2c1)CCC3)c1cccc(Cl)c1 | -3% | -5% | -8% | 1% | x
CN1CCN(c2ncc3nc(-c4ccccc4)c(=O)n(CCC#N)c3n2)CC1 | x | x | x | x | -17%
c1ccc(-c2noc(-c3ccc4ccccc4c3)n2)cc1 | -17% | 0.27µM* | -15% | u | -9%
c1ccc(OCCSc2nc3ccccc3o2)cc1 | 19% | 21µM* | 21% | 14% | -10%
COc1ccc(NC(=O)c2ccc3nccnc3c2)cc1 | 4µM* | 27µM* | 2µM* | u | 13µM*
O=C(O)C1Cc2c([nH]c3ccccc23)C(c2coc3ccccc3c2=O)N1 (stereo not given) | x | x | x | x | -4%
O=C(NCc1ccc(F)cc1)C(=O)NCC(c1ccc2c(c1)OCO2)N1CCOCC1 (stereo not given) | x | -2% | x | x | x
Cc1ccccc1Cn1c2ccccc2c2cnn(CC(=O)NC(C)CCc3ccccc3)c(=O)c21 (stereo not given) | x | 3% | x | x | 1%
COc1ccc(NC(=O)COCc2cc(-c3ccc4c(c3)OCO4)on2)cc1 | x | -26% | x | x | x
CCOc1ccccc1NC(c1nnc(-c2ccccc2)o1)c1ccc(F)cc1Cl (stereo not given) | x | -7% | x | x | 2%

From PubChem
